FUS suppressor – FUS proteinopathy suppression in yeast; Potency, µM (series often up to 76.6 µM), hits mostly activators; S. cerevisiae FUS-expressing, growth rescue, OD600, 24 h; 0.24% of 390,000 active;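 also: plate controls were DMSO vehicle for no effect and reference control for full effect; nearly all actives have a fitted effect of over 55% in size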
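Yeast FUS proteinopathy model; galactose-induced FUS (2%), starting OD 0.005. Cpds in dilution series, 24hr, 30C, 99% humidity. Abs 600 nm growth. Pos ctrl CP55940 (top 92uM final); neg ctrl DMSO.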
TDP43 rescue – rescues yeast growth from TDP-43 toxicity; TDP-43 expressing yeast growth rescue, BacTiter-Glo, 24 h; Potency, µM (titrated, usually from 46.1 µM), without a hit: top-dose growth rescue (activation), most hits filed as activators; 1.8% of 410,000 active; AID 652104; also: % of control where 0% means no effect; nearly all actives have a fitted effect of over 50% in size
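Luminescence from BacTiter-Glo reports growth of TDP-43-expressing yeast after 24 hr at 30 deg C with compound. Cells were raffinose-pregrown to mid-log, then seeded in galactose medium at OD600=0.02.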
Abeta yeast res – compounds reversing amyloid beta toxicity in yeast; AID 1347071; yeast expressing A-beta42, growth rescue, OD600, 48 h; response scale: 0% DMSO, 100% iron-clioquinol control; Potency, µM (doses to about 46.1 µM), hits mostly activators; 0.063% of 410,000 active; also: nearly all actives have a fitted effect of over 55% in size
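Growth rescue measured by 600 nm absorbance after 48 h yeast culture at 30 C with compound. Values normalized between DMSO and an equimolar ferric chloride plus clioquinol control.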
aSyn yeast inh – rescues yeast growth from alpha-synuclein toxicity; 0.14% of 370,000 active; Potency, µM (top dose mostly 46.1 µM), without a hit: at the highest dose growth rescue (activation), usual class: activators; Yeast expressing alpha-synuclein, growth rescue, BacTiter-Glo, 24 h; also: % of control where 0% means no effect; nearly all actives have a fitted effect of over 65% in size
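Readout is rescue of growth in alpha-synuclein-expressing yeast, so inhibitors of toxicity appear as activators. Growth after 24 hr at 30 deg C in galactose medium is quantified by luminescence.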
Mito fusion yeast – blocks mitochondrial division or promotes mitochondrial fusion | S. cerevisiae fusion-defective mutant growth rescue, CellTiterGlo 48 h | Potency, µM (highest dose often 46.1 µM), without a hit: top-dose growth rescue (activation), hits mostly activators | 0.23% of 320,000 active | AID 485298; also: % of control where 0% means no effect; nearly all actives have a fitted effect of over 45% in size
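Yeast fusion mutant, YPEG (non-fermentable carbon), compound, 48 h at 37C non-permissive; CellTiterGlo added, 10 min RT, luminescence read. Rescued growth = division inhibition.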
The depositor's hits bear a star; i = inactive; ? = inconclusive; nt = no result shown; ! = a repeat was not active; [ ] = dose if it differs, or a comment. An excerpt weighted towards active compounds, which were near 2.2% of everything screened. Calls follow the shape of the dose curve; as a rule, active = well fitted curve in the direction sought with a large enough effect; inconclusive = small, poorly fitted or top-dose-only effect, or another doubt; inactive = no such curve, though single readings can be large; an effect the other way counts as inactive or inconclusive. Potency is read from the fitted curve at half-maximal effect.

SMILES | FUS suppressor | TDP43 rescue | Abeta yeast res | aSyn yeast inh | Mito fusion yeast
COC(=O)C1C2c3ccccc3OC1(C)N=c1s/c(=C/c3cnn(C)c3)c(=O)n12 (centres undefined) | i | -8% | i | 2% | 13µM*
Cc1ccccc1-n1nc(C)c2c1NC(=O)CSC2c1ccc(Cl)cc1 (centres undefined) | i | 18µM* | i | nt | nt
CC(=O)C1=C(O)C2(C)c3c(O)c(C)c(O)c(C(C)=O)c3OC2CC1=O (centres undefined) | i | -74% | i | -57% | nt
O=C(CN1CCN(C(=O)CNC(=O)c2ccc(-c3ccccc3)cc2)CC1)Nc1ccccc1Cl | i | ? | i | 7% | nt
Cc1cccc(-c2nc(CN3C(=O)CN=C(c4ccccc4)c4ccccc43)c(C)o2)c1 | i | 35µM* | i | nt | nt
O=C(Oc1ccc2ccccc2c1)c1ccco1 | i | 11µM* | i | -8% | -2%
CC(C)(C)C(=O)N1Cc2cc(-c3ccccc3)ccc2-n2nncc2C1 | i | 13% | i | -5% | nt
COc1ccc(C2CC(c3c(O)n(CCc4ccccc4)c(=O)[nH]c3=O)=NN2)cc1OC (centres undefined) | 22µM* | -1% | i | -9% | 1%
c1ccc2c(c1)c1cccc3ccc4cccc2c4c31 | i | ? | i | 11% | 9%
O=C(CN1CCN(S(=O)(=O)c2cc(Br)ccc2Br)CC1)NCc1ccccc1Cl | nt | ? | i | 20% | nt
COc1ccccc1NC(=O)CCn1cnc2onc(-c3ccc(F)cc3)c2c1=O | ? | ? | i | nt | nt
O=C(c1ccco1)c1cn(Cc2ccc(Cl)cc2)c2ccccc12 | i | 13µM* | ? | 14% | 10%
CC(C)c1ccc(NC(=O)Nc2nc(C(N)CCc3ccccc3)cs2)cc1 (centres undefined) | i | 10% | i | -45% | nt
Cc1cc(=O)oc2c(C)c(OC3CCCCC3=O)ccc12 (centres undefined) | i | ? | i | 6% | 3%
O=C(CCCc1ccc(N(CCCl)CCCl)cc1)NCc1ccccc1 | i | -2% | i | -2% | nt
O=S(=O)(Nc1ccc(-c2nc3ccccc3o2)cc1)c1ccccc1 | i | 14µM* | i | 2% | ?
CCCCOP(=O)(OCCCC)C(Nc1ccccc1)c1ccc2c(c1)OCO2 (centres undefined) | nt | 3% | i | 13% | ?
CC(C)(C)OC(=O)NCc1ccc(CNC(=O)c2[nH]cnc2C(=O)Nc2ccccc2F)cc1 | i | ? | i | 2% | nt
COC(=O)C1=C(c2ccc3ccccc3c2)C[C@@H]2CC[C@H]1N2C(=O)N1CCCCC1 | ? | 20µM* | i | 0% | -7%
O=C(c1ccc2c(c1)N(Cc1ccc(F)cc1Cl)C(=O)c1ccccc1S2)N1CCC2(CC1)OCCO2 | i | 18µM* | i | nt | nt
O=C1NCN(c2ccccc2)C12CCNCC2 | i | -10% | i | -5% | -8%
O=C1C=CC2C3C(=O)N(c4ccccc4)C(=O)C3C1N2Cc1ccccc1 (centres undefined) | nt | 13µM* | i | 8% | nt
O=C(C(=O)N1CC=C(c2ccccc2)CC1)c1c[nH]c2ccccc12 | i | 16µM* | i | ? | ?
CC1(O)CCN2C(=O)CCc3cccc1c32 (centres undefined) | i | 13µM* | i | -7%[1.84 µM] | 5%
Cc1ccccc1-n1nc(C)c2c1NC(=O)CSC2c1ccc(N(C)C)cc1 (centres undefined) | ? | 0% | i | nt | nt
SMILES | FUS suppressor | TDP43 rescue | Abeta yeast res | aSyn yeast inh | Mito fusion yeast
CCOC(=O)c1ccc(N2C(=O)CC(N3CCC(O)(c4ccc(Cl)cc4)CC3)C2=O)cc1 (centres undefined) | i | 5.6µM* | i | 15% | 4%
Cc1ccc(F)cc1NC(=O)c1ccc(Cn2nc(N3CCN(c4ccccc4)CC3)ccc2=O)o1 | ? | 25µM* | i | nt | nt
COc1ccc2c(c1OC)CN1CCc3cc4c(cc3[C@H]1C2)OCO4 | i | 22% | i | -1% | 11%
CC(=O)N1CCN(c2ccc(OC[C@H]3CO[C@](Cn4ccnc4)(c4ccc(Cl)cc4Cl)O3)cc2)CC1 | i | ? | i | 5.2µM*! | 0.41µM*!
CC(=O)c1ccc2c(c1)C1C(Cl)C(Sc3ccccc3[N+](=O)[O-])CC1C(c1ccccc1)N2 (centres undefined) | 40µM* | -4% | i | -8% | 3%
COc1cccc(C2CC3C(=O)C=CC2N3Cc2ccccc2)c1 (centres undefined) | i | -13% | i | 19% | -2%
Cc1cc(C(=O)OCC(=O)Nc2ccc(F)cc2)c(C)n1C1CC1 | nt | 35µM* | i | 29% | 10%
Cc1ccc2nc(-c3ccncc3)cc(C(=O)N3CCC4(CC3)OCCO4)c2c1 | i | 1% | i | 0% | 11%
C[C@]12CC[C@H](O)C[C@@H]1CC[C@@H]1[C@@H]2CC[C@]2(C)C(=O)CC[C@@H]12 | i | 14µM* | i | ? | 12%
COC(=O)C1=C(c2cc3ccccc3s2)C[C@@H]2CC[C@H]1N2C(=O)NCc1ccc(F)cc1 | ? | 10µM* | i | ? | nt
COC(=O)c1ccc(NC2=C(Cl)C(=O)OC2OC(=O)c2ccccc2)cc1 (centres undefined) | i | 22µM* | i | 3% | -10%
c1ccc2sc(NC3=NCCN3)nc2c1 | nt | -10% | i | -38% | 3.2µM*
Cc1ccccc1-n1c(/C=C/c2ccc(N(C)C)cc2)nc2ccccc2c1=O | i | ? | i | -5% | nt
Cc1ccc(C(=O)Cn2c(-c3ccccc3)noc2=O)cc1 | i | ? | i | 10% | -4%
Cc1cccc(NC(=O)Oc2ccc(Cl)c3cccnc23)c1 | i | ? | i | 0% | nt
CCc1cc(=O)oc2cc(C)cc(OCC(=O)N3CCC(C(=O)O)(c4ccccc4)CC3)c12 | i | 16% | i | 6% | -4%
S=C1Nc2ccccc2Sc2ccccc21 | i | ? | i | 21% | 1%
Cc1ccccc1-c1nc(CN2C(=O)CN=C(c3ccccc3)c3ccccc32)c(C)o1 | i | ? | i | nt | nt
N#CC1c2ccccc2C=CN1C(=O)c1ccc(N(CCCl)CCCl)cc1 (centres undefined) | i | 1% | i | 7.9µM* | nt
COCCNC(=O)c1c(NC(=O)c2ccc(Br)o2)n(Cc2ccccc2)c2nc3ccccc3nc12 | i | 23% | i | -6% | 7.1µM*
